High-throughput results (PubChem)
Shown are actives, neighbours in structure and some others; about 11% of the full set was active somewhere.
FLuc inh: blocks purified firefly luciferase enzyme activity; Potency, µM (doses to about 115 µM), usual class: inhibitors; AID 1347043; purified P. pyralis luciferase, luminescence, biochemical; 2.5% of 76,000 active; note: nearly all actives have a fitted effect of over 65% in size
Target sequence (P08659 whole entry, looked up): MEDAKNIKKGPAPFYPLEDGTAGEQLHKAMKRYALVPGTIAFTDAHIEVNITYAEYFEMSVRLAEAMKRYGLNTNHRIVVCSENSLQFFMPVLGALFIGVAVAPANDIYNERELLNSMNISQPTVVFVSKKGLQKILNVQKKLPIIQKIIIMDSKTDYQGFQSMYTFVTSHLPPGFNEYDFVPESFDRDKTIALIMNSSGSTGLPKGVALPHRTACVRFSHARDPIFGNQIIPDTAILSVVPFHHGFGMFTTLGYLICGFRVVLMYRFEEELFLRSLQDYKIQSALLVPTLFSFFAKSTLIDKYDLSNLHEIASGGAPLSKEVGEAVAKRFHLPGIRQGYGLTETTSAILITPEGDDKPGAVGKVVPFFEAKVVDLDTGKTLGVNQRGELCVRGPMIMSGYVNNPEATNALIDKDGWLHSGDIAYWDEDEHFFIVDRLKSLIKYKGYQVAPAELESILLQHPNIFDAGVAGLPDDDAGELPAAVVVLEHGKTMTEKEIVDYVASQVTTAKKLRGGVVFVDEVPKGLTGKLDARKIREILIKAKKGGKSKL
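Luminescence read by CCD imager after adding enzyme (10nM final) to wells holding compound, titrated in qHTS. Substrates 10uM each D-luciferin and ATP; buffer 50mM Tris acetate pH 7.5, 10mM Mg acetate, Tween-20, BSA.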
hNpr1 antagonist: human Npr1 receptor antagonism | P16066 | Potency, µM (top dose mostly 46.3 µM), for the others: at the highest dose activity change, negative = inhibition, hits mostly inhibitors | HEK293 hNpr1 GloSensor cGMP, ANP-stimulated luminescence | AID 1347048 | 1.6% of 76,000 active; calls by dose curve; note: nearly all actives have a fitted effect of over 60% in size
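Compound pre-incubated 30 min at room temperature on GloSensor-loaded HEK293 cells stably carrying hNpr1 and the pGS-40F cGMP biosensor. Stimulation uses hNppA at 0.1 nM final; luminescence is taken at baseline and 20 min post-agonist.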
NIH3T3 tox: kills NIH 3T3 cells. NIH 3T3 viability, CellTiter-Glo ATP luminescence, 48-72 h. Potency, µM (titrated, usually from 96.7 µM), inactives show at the highest dose activity change, negative = cytotoxicity, most hits filed as inhibitors. 4.3% of 94,000 active. AID 1345082; note: nearly all actives have a fitted effect of over 55% in size
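ATP-dependent luminescence (CellTiter-Glo) served as the viability signal for NIH 3T3 cells treated with compound for 48 or 72 hr at 37 °C.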
HEK293 tox: kills HEK 293 cells; HEK 293 viability, ATP luminescence (CellTiter-Glo), 48-72 h; Potency, µM (titrated, usually from 115 µM), for the others: at the highest dose activity change, negative = cytotoxicity, most hits filed as inhibitors; 6.6% of 94,000 active; note: nearly all actives have a fitted effect of over 60% in size
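HEK 293 cells at 250 cells/well were exposed to compounds by pintool transfer for 48 or 72 hr at 37 degree Celsius, 5% CO2. Viability was read as ATP-coupled luminescence with CellTiter-Glo after 10 min at room temperature.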
The depositor's hits bear a star; [ ] = remark or other dose. Unless noted, calls come from the whole dose curve; as a rule, active = well fitted curve in the direction sought with a large enough effect; inconclusive = small, poorly fitted or top-dose-only effect, or another doubt; inactive = no such curve, though single readings can be large; an effect the other way counts as inactive or inconclusive. % is set by controls: 0 for no effect and ±100 for the full control effect; potency is the fitted concentration of half-maximal effect.

COc1ccccc1CN(Cc1ccccc1C)C(=O)[C@H]1CCC[C@H](O)C1 was read as FLuc inh inactive, hNpr1 antagonist 2%, NIH3T3 tox -20% and HEK293 tox 22µM*.
For CC(C)CNc1nccc(C2(c3ccccc3Cl)CCNCC2)n1 the results were FLuc inh inactive, hNpr1 antagonist -6%, NIH3T3 tox 28µM* and HEK293 tox 25µM*.
O=C(NCC1CCN(c2cc(-c3ccccc3)[nH]n2)CC1)c1n[nH]c2c1CCCC2 was read as FLuc inh inconclusive, hNpr1 antagonist inconclusive, NIH3T3 tox 32µM* and HEK293 tox inconclusive.
`Cn1cc(CNCC2(COc3ccc(C(F)(F)F)cn3)C[C@@H](O)[C@@H](O)C2)cn1` (stereo partly drawn) gave FLuc inh inactive, hNpr1 antagonist 2%, NIH3T3 tox -15% and HEK293 tox -28%.
Screening CN(C)c1cccc(C(=O)NCC2CCN(c3cc(-c4ccc(F)cc4)[nH]n3)CC2)c1 returned FLuc inh inconclusive, hNpr1 antagonist -22%, NIH3T3 tox inconclusive and HEK293 tox inconclusive.
`Cc1ccc(C(=O)Nc2ccc3c(N4CCCCC4)ncnc3c2)cc1F` gave FLuc inh inactive, hNpr1 antagonist -29%, NIH3T3 tox inconclusive and HEK293 tox inconclusive.
O=C(NCc1ccccc1)c1cc2n(n1)CC(c1ccc(Cl)cc1)OC2 (stereo not drawn) was read as FLuc inh inactive, hNpr1 antagonist inconclusive, NIH3T3 tox inconclusive and HEK293 tox inconclusive.
Screening COc1ccc(Cl)cc1NC(=O)CCC1CCCN(C(=O)c2ccoc2C)C1 (stereo not drawn) returned FLuc inh inactive, hNpr1 antagonist 0%, NIH3T3 tox inconclusive and HEK293 tox 32µM*.
COc1ccc(CNc2cc3c(cn2)CN(C)CCN3)cc1OC was read as FLuc inh inactive, hNpr1 antagonist 2%[70.6 µM], NIH3T3 tox inconclusive and HEK293 tox inconclusive.
`CC(=O)NC1(C)CCN(Cc2ccc(-c3ccc4ccccc4c3)cc2)C1` (stereo not drawn) gave FLuc inh inconclusive, hNpr1 antagonist 16µM*, NIH3T3 tox 25µM* and HEK293 tox 28µM*.
Screening CCOC(=O)c1ccccc1NC(=O)CN1C(=O)NC(c2ccc(C)cc2)C2=C1COC2=O (stereo not drawn) returned FLuc inh inactive, hNpr1 antagonist -11%, NIH3T3 tox inconclusive and HEK293 tox 32µM*.
For CSc1ccc(Nc2ncncc2-c2nc(-c3ccccc3)no2)cc1 the results were FLuc inh inactive, hNpr1 antagonist 7%, NIH3T3 tox -10% and HEK293 tox 3%.
For Cc1cc(Cn2cc3c4c(cccc42)[C@H](CC(C)C)N[C@H](C(=O)NCCN2CCOCC2)C3)no1 the results were FLuc inh inactive, hNpr1 antagonist 1%, NIH3T3 tox inconclusive and HEK293 tox inconclusive.
COc1cccc(-c2cc3c(=O)n(CCNC(=O)Cc4ccsc4)ccn3n2)c1 was read as FLuc inh 28µM*, hNpr1 antagonist -3%, NIH3T3 tox -25% and HEK293 tox inconclusive.
Screening Cc1ccccc1-n1nc(C)c([C@H]2C=C[C@@H](OC(=O)NC(C)C)C2)c1C returned FLuc inh inactive, hNpr1 antagonist -13%[70.6 µM], NIH3T3 tox 25µM* and HEK293 tox inconclusive.
`CCOC(=O)C1(Cc2cccc(Cl)c2)CCCN(C(=O)c2csc(C(C)=O)c2)C1` (stereo not drawn) gave FLuc inh inconclusive, hNpr1 antagonist -17%, NIH3T3 tox -19% and HEK293 tox 40µM*.
`NC(=O)CNC(=O)C1=C[C@@H](NS(=O)(=O)c2cccc(C(F)(F)F)c2)[C@@H](O)[C@H](O)C1` gave FLuc inh inactive, hNpr1 antagonist -1%, NIH3T3 tox 1% and HEK293 tox -2%.
`CCCCc1cc(C[C@@H]2C[C@H](NC(=O)C(C)(C)C)C2(C)C)no1` gave FLuc inh inconclusive, hNpr1 antagonist -25%[70.6 µM], NIH3T3 tox inconclusive and HEK293 tox 71µM*.
Screening Cc1noc2c(NCCN(C)C)cc(-c3ccccn3)nc12 returned FLuc inh inactive, hNpr1 antagonist 1%[70.6 µM], NIH3T3 tox inconclusive and HEK293 tox 79µM*.
For O=C(NCc1cccc(Cl)c1)c1ccc2nnc(-c3cccc(C(F)(F)F)c3)n2c1 the results were NIH3T3 tox 32µM* and HEK293 tox inconclusive.
`Cc1cccc(NC(=O)CN2C(=O)NC3(CCCCC3)C2=O)c1` gave FLuc inh inactive, hNpr1 antagonist 0%, NIH3T3 tox -6% and HEK293 tox -2%.
